# Measured values: PubChem BioAssay (NCATS)
# Unmarked numbers belong to inactive results. Records with an inconclusive call do not appear. A call without a number means that no potency is given here. Calls of active or inactive are those of the source. Unless noted, calls come from the whole dose curve; as a rule, active = well fitted curve in the direction sought with a large enough effect; inconclusive = small, poorly fitted or top-dose-only effect, or another doubt; inactive = no such curve, though single readings can be large; an effect the other way counts as inactive or inconclusive.
# Legend:
# [1] = target: Beta-2 adrenergic receptor (Homo sapiens) (UniProt P07550); experiment: qHTS validation assay of beta-arrestin-biased ligands of beta2-adrenergic receptor (AID 485366)
# Procedure, shortened: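 Agonism was measured as beta-arrestin recruitment to recombinant beta2-AR, releasing tTA to drive luciferase. Cells were exposed for 18 hr at 37 degrees C to a series up to 46 microM. %Activity from corrected luminescence gave concentration-response curves.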
# [2] = target: ATP-dependent 6-phosphofructokinase (Trypanosoma brucei brucei) (UniProt O15648); experiment: qHTS Validation Assay to Find Inhibitors of T. brucei phosphofructokinase (AID 485368)
# Procedure, shortened: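 ADP-Glo luminescence, two-step: residual ATP depleted, then ADP converted to ATP for luciferase. Enzyme 1.25 nM, F6P 0.5 mM, ATP 0.1 mM, pH 8.0 TEA buffer, 45 min RT. Curves fitted and classed by quality and efficacy.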
# [3] = target: Thioredoxin reductase 1, cytoplasmic (Rattus norvegicus) (UniProt O89049); experiment: qHTS Assay for Substrates of Mammalian Selenoprotein Thioredoxin Reductase 1 (TrxR1) (AID 488772);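 note: series mostly up to about 57 µM; a drop in NADPH fluorescence below the no-compound background marks a TrxR1 substrate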
# Procedure, shortened: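 In this dual-purpose format, potential substrates are identified from the first fluorescence read after selenite addition, not from the 8-minute delta. Rat enzyme is preincubated with NADPH and then with compound at ~22 deg C.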
# [4] = target: Flap endonuclease 1 (Homo sapiens) (UniProt P39748); experiment: qHTS Validation Assay for the Inhibitors of Human Flap endonuclease 1 (FEN1) (AID 488816)
# Procedure, shortened: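 qHTS format: compounds and 10 nM FEN1 incubated 15 min at room temperature before adding 50 nM substrate. Cleavage followed by reads at 0 and 15 min; normalized data fitted to a four-parameter Hill curve.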
# [5] = target: M-phase phosphoprotein 8 (Homo sapiens) (UniProt Q99549); experiment: qHTS Validation Assay for Inhibitors for MPP8 Chromodomain Interactions with Methylated Histone Tails (AID 488949); note: top concentration of the series differs between compounds; nearly all actives have a fitted effect of over 55% in size
# Procedure, shortened: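 MPP8 (50 nM) was pre-bound to 50 nM biotinylated H3(1-18)K9me3 peptide in PBS pH 7.4 with 0.01% Tween-20. Compounds were then added for 30 min at room temperature, and complex disruption was read by AlphaScreen with streptavidin donor and nickel-chelate acceptor beads.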
# [6] = target: Chromobox protein homolog 1 (Homo sapiens) (UniProt P83916); experiment: qHTS Validation Assay for Inhibitors of HP1-beta Chromodomain Interactions with Methylated Histone Tails (AID 488953); note: nearly all actives have a fitted effect of over 50% in size; note: potency is the fitted concentration of half-maximal effect
# Procedure, shortened: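 Compounds pinned into a preassembled complex of HP1-beta and trimethyl-K9 histone H3(1-18) biotin peptide (50 nM each; PBS pH 7.4, 0.01% Tween-20). After 30 min, bead-based AlphaScreen detection followed.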
# [7] = target: Methanococcus maripaludis chaperonin (MmCpn) (UniProt Q6LX38); experiment: High-Throughput Screening for Modulators of Cytosolic Chaperonin Activity: MmCpn Primary Screen (AID 488978);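 note: 50 nM MmCpn enzyme hydrolysing 30 µM ATP at 37 °C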
# Procedure, shortened: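 MmCpn at 50 nM final was preincubated 5 min at RT with compound. ATP was then added at 30 uM final for 10 min at 37 C. ADP formed was detected by Transcreener HTRF (665/590 nm).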
# [8] = target: Transient receptor potential cation channel subfamily V member 1 (Homo sapiens) (UniProt Q8NER1); experiment: HTS Assay for Compounds that Act as Enhancers of the Vanilloid Receptor 1 (AID 488979)
# Procedure, shortened: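 Calcium influx kinetics via Fluo-8 (480/520 nm) in TRPV1-expressing cells, 2000/well cultured overnight at 35.5C. Compound-alone read 3 min (agonist phase), followed by EC20 capsaicin challenge for 2 min (enhancer phase).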
# [9] = target: Thyrotropin receptor (Homo sapiens) (UniProt P16473); experiment: qHTS Assay for Antagonists of the Thyroid Stimulating Hormone Receptor (AID 488980); note: series mostly up to about 58 µM
# Procedure, shortened: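 TSHR-transfected HEK293 cells (2000/well) in HEPES-buffered HBSS with 70 uM RO 20-1724 were stimulated with 4 nM TSH (EC80, final) in the presence of compound. cAMP was measured by HTRF competition after lysis and 30 min at RT.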
# [10] = target: D(1A) dopamine receptor (Homo sapiens) (UniProt P21728); experiment: HTS Assay for Allosteric Agonists of the Human D1 Dopamine Receptor: Primary Screen for Agonists (AID 488981)
# Procedure, shortened: (§1)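 Calcium flux in an inducible, force-coupled HEK293 Trex D1 line (overnight at 30 C): agonist mode is the 180 s kinetic read after compound; potentiator mode is the following 180 s read after dopamine at EC20.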
# [11] = target: D(1A) dopamine receptor (Homo sapiens) (UniProt P21728); experiment: HTS Assay for Allosteric Agonists of the Human D1 Dopamine Receptor: Primary Screen for Potentiators (AID 488982); note: potency is the fitted concentration of half-maximal effect
# Procedure, shortened: as §1
# [12] = target: D(1A) dopamine receptor (Homo sapiens) (UniProt P21728); experiment: HTS Assay for Allosteric Agonists of the Human D1 Dopamine Receptor: Primary Screen for Antagonists (AID 488983);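 note: calcium flux response to an EC80 dopamine challenge measured with no-wash dye; nearly all actives have a fitted effect of over 65% in size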
# Procedure, shortened: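 In this primary screen, compounds are applied to calcium-dye-loaded HEK293 T-REx cells with force-coupled D1 expression induced overnight at 30 C. An EC80 of dopamine follows the 180 s compound phase, and calcium is monitored for a further 180 s.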
# [13] = Validation screen for small molecules that induce genotoxicity in human embryonic kidney (HEK293T) cells expressing luciferase-tagged ELG1 (AID 493106)
# Procedure, shortened: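 In this validation screen, increased ELG1-luciferase signal flags compounds causing genetic stress. HEK293T reporter cells are treated 16 hr (37 °C, 5% CO2), developed with ONE-Glo for 30 min at room temperature, and imaged on a CCD-based reader.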
# [14] = target: Thyrotropin-releasing hormone receptor (Homo sapiens) (UniProt P34981); experiment: qHTS for Small Molecule Agonists and Allosteric Enhancers of Human TRH Receptor: Validation Screen for Agonists (AID 493127;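 active = calcium activation more than 3 SD above the typical response in the agonist read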;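 note: intracellular calcium rise by fluo-8 fluorescence before TRH EC20 addition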); conditions: TRH receptor agonist cell assay; at 2 µM; active compounds read high
# Procedure, shortened: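 Kinetic fluorescence assay of agonist-induced calcium release: overnight-plated TRHR cells, room-temperature fluo-8 loading, baseline then compound addition with per-second reads.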
# [15] = Quantitative high throughput screen for delayed death inhibitors of the malarial parasite plastid, 96 hour incubation (AID 488745); note: nearly all actives have a fitted effect of over 70% in size; note: potency is the fitted concentration of half-maximal effect
# Procedure, shortened: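 Two-generation (96 h) exposure of luciferase-reporter P. falciparum in erythrocytes, 2% hematocrit, 0.1% parasitemia final, 37 C, 5% CO2, RPMI 1640 with 0.5% Albumax. Growth inhibition scored by reduced luminescence.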
# [16] = Quantitative high throughput screen for delayed death inhibitors of the malarial parasite plastid, 48 hour incubation (AID 488752); note: nearly all actives have a fitted effect of over 65% in size; note: potency is the fitted concentration of half-maximal effect
# Procedure, shortened: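 Cultures: infected erythrocytes at final 2% hematocrit and 0.1% parasitemia in Albumax-supplemented RPMI. Parasites express integrated firefly luciferase. Incubation with compound lasts 48 h before luminescent detection of remaining reporter activity.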
# [17] = target: Thioredoxin reductase 1, cytoplasmic (Rattus norvegicus) (UniProt O89049); experiment: qHTS Assay for Inhibitors of Mammalian Selenoprotein Thioredoxin Reductase 1 (TrxR1) (AID 488773); conditions: Potency: inhibition;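 note: drop in NADPH fluorescence over an 8 min run after selenite addition; series mostly up to about 57 µM; nearly all actives have a fitted effect of over 40% in size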
# Procedure, shortened: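 Inhibition is scored from the loss of NADPH fluorescence between first and last reads of an 8-min kinetic run. Selenite (400 uM) was the substrate, added after 15 min compound preincubation at room temperature.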
# [18] = target: ATPase family AAA domain-containing protein 5 (Homo sapiens) (UniProt Q96QE3); experiment: Validation screen for small molecules that inhibit ELG1-dependent DNA repair in human embryonic kidney (HEK293T) cells expressing luciferase-tagged ELG1 (AID 493107); note: nearly all actives have a fitted effect of over 70% in size; note: potency is the fitted concentration of half-maximal effect
# Procedure, shortened: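 Compounds reducing 5-fluorouridine-driven ELG1-luciferase signal in HEK293T cells were scored; exposure lasted 16 hr at 37 °C with luminescence detected via ONE-Glo.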
# [19] = target: Tyrosyl-DNA phosphodiesterase 1 (Homo sapiens) (UniProt Q9NUW8); experiment: Confirmation Assay for Inhibitors of Tyrosyl-DNA Phosphodiesterase (TDP1) (AID 489007); conditions: recombinant human TDP1 enzymatic activity, dose-response; note: potency is the fitted concentration of half-maximal effect; nearly all actives have a fitted effect of over 40% in size
# Procedure, shortened: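 Loss of AlphaScreen signal reports Tdp1 cleavage of a dual-labelled DNA substrate. Conditions: 1 nM E. coli-derived enzyme, 15 nM substrate, 15 min compound preincubation, 5 min reaction, 10 min bead incubation, all at room temperature.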
# ATPase family AAA domain-containing protein 5 (Homo sapiens), sequence (Q96QE3 whole entry, looked up, the tested form may be a part): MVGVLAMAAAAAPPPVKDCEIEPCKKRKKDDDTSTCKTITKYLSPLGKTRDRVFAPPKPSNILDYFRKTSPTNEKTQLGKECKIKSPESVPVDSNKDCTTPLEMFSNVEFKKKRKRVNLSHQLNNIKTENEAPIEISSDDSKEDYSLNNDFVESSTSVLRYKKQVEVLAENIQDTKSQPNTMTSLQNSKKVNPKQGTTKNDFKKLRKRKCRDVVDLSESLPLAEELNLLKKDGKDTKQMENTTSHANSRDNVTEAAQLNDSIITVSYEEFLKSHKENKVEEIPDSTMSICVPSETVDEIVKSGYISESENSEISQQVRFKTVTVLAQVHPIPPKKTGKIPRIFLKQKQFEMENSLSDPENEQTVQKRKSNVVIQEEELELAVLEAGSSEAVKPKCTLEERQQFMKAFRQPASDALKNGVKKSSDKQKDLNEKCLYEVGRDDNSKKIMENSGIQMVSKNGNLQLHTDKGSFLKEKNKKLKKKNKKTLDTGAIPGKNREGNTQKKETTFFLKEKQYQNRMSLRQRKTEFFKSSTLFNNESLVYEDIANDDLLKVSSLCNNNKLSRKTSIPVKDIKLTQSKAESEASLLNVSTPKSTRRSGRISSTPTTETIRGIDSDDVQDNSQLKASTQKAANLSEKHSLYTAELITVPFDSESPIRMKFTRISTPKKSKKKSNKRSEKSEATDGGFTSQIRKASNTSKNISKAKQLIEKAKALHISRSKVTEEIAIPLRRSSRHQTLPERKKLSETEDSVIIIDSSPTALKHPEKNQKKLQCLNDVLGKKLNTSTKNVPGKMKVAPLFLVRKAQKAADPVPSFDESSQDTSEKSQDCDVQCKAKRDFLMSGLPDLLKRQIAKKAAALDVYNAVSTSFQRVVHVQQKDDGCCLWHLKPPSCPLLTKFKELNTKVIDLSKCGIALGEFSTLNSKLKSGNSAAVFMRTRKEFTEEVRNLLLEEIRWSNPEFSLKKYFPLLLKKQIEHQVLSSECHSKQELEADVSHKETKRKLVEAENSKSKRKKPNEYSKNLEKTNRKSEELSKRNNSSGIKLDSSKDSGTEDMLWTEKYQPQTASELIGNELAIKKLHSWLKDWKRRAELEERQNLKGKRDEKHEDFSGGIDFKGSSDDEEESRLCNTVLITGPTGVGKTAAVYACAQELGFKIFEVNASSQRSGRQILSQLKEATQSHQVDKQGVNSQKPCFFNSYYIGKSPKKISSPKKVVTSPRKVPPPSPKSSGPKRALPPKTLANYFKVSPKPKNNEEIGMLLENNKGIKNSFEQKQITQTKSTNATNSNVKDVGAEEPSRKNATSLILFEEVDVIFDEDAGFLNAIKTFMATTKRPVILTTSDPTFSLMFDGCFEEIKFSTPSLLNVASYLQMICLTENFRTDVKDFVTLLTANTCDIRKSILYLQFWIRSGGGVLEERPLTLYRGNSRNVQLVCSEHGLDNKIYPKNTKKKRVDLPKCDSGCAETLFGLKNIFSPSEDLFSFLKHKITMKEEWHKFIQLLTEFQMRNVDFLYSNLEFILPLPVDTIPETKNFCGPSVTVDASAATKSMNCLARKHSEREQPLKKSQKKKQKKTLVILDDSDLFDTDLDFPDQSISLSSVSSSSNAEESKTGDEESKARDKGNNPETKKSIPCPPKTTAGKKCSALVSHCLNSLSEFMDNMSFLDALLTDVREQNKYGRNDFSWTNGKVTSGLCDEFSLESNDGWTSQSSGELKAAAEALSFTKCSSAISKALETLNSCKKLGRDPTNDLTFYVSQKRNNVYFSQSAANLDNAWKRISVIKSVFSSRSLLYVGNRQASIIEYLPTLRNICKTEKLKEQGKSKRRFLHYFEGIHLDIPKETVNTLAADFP
# Methanococcus maripaludis chaperonin (MmCpn), sequence (Q6LX38 1-543): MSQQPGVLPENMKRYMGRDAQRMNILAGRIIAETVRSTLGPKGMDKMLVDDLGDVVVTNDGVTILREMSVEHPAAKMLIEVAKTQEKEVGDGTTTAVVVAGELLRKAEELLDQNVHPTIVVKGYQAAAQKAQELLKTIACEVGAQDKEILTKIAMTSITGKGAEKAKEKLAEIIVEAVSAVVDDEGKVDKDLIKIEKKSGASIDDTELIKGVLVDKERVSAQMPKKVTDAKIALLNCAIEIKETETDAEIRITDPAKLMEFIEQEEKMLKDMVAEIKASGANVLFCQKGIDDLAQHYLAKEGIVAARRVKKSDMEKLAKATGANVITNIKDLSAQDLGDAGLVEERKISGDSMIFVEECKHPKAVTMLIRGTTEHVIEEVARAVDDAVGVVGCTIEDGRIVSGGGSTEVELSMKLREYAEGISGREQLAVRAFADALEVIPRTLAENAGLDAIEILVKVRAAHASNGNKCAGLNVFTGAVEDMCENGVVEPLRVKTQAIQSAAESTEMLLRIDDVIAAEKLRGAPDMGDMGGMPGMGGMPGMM
# Transient receptor potential cation channel subfamily V member 1 (Homo sapiens), sequence (Q8NER1 whole entry, looked up): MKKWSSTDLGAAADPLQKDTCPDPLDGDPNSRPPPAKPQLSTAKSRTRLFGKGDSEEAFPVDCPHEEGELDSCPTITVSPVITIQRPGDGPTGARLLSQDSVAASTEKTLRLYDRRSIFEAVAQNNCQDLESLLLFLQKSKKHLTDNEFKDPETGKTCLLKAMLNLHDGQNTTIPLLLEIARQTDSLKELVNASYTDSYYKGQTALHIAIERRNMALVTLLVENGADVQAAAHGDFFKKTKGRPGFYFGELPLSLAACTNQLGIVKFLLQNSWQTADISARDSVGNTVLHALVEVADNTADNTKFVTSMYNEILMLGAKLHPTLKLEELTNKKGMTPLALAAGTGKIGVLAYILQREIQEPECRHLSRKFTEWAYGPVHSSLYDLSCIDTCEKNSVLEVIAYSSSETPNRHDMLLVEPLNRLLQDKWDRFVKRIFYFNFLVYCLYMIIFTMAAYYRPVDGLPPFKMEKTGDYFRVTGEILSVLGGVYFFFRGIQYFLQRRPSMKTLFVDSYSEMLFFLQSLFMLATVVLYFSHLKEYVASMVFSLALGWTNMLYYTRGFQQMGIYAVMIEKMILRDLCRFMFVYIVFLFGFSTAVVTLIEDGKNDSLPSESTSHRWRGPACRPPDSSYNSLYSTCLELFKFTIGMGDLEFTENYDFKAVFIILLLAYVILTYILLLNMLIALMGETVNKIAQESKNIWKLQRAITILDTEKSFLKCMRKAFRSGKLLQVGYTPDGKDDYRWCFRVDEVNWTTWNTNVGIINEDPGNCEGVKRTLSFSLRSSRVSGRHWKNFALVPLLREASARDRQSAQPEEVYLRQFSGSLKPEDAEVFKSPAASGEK
# Thyrotropin receptor (Homo sapiens), sequence (P16473 whole entry, looked up): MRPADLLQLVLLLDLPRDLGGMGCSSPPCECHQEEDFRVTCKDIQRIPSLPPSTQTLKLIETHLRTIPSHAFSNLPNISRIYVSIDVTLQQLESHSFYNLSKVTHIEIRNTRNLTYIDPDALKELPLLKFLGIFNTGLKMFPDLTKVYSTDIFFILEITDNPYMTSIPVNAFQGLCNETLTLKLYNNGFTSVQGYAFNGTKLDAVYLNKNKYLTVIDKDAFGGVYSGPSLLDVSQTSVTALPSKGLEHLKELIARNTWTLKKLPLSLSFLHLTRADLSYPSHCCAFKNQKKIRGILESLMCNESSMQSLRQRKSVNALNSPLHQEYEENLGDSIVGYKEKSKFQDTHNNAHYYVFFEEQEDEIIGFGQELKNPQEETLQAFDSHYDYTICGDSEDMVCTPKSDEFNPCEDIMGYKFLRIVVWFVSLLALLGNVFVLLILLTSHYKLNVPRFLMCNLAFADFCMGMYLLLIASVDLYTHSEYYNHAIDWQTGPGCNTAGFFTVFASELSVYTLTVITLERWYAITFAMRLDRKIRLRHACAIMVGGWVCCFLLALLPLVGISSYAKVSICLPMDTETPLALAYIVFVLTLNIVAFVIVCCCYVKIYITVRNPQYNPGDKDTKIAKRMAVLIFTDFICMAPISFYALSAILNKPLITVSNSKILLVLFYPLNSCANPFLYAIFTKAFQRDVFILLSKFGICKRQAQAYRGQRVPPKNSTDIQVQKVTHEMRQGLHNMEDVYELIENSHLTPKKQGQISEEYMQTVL
# Beta-2 adrenergic receptor (Homo sapiens), sequence (P07550 whole entry, looked up): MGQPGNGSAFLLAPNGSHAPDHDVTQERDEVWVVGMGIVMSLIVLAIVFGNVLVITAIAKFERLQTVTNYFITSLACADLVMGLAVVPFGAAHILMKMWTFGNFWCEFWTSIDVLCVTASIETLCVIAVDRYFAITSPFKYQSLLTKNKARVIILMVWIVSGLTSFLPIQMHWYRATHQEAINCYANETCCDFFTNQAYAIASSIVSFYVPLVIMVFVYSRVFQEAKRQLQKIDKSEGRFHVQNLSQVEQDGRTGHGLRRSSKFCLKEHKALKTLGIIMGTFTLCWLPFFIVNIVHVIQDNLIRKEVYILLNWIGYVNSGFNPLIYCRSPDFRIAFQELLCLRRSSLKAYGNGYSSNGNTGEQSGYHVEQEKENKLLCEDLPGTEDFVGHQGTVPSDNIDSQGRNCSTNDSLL
# D(1A) dopamine receptor (Homo sapiens), sequence (P21728 whole entry, looked up): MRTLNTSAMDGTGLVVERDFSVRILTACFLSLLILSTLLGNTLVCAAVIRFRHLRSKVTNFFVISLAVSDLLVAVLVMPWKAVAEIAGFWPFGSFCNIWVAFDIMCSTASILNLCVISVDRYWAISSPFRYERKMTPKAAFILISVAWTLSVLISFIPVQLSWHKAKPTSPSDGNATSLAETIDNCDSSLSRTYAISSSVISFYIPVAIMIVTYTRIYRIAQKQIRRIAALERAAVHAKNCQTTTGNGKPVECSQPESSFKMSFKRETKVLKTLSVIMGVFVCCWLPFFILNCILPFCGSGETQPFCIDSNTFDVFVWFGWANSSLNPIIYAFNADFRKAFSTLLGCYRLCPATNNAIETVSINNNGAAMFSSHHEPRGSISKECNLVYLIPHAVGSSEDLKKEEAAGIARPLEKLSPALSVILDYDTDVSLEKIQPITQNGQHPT
# Chromobox protein homolog 1 (Homo sapiens), sequence (P83916 whole entry, looked up): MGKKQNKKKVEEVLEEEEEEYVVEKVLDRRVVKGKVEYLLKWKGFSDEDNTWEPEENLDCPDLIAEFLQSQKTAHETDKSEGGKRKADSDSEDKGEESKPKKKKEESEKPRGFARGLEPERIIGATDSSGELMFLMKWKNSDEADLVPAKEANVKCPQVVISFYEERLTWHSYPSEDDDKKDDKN
SMILES,outcome [1],Potency [2],outcome [3],Potency [4],Potency [5],Potency [6],outcome [7],outcome [8],outcome [9],Potency [10],Potency [11],Potency [12],Potency [13],activation [14] [%],Potency [15],Potency [16],Potency [17],Potency [18],Potency [19]
O=C(O)Cc1c[nH]c2ccc(O)cc12,inactive,inactive,inactive,inactive,inactive,inactive,inactive,inactive,inactive,inactive,inactive,inactive,inactive,-0.188,,,,,
O=C(O)C1CCCNC1 (configuration not stated),inactive,,inactive,inactive,inactive,inactive,inactive,inactive,inactive,inactive,2.31 µM (active),inactive,inactive,0.625,inactive,inactive,inactive,inactive,
NC1(C(=O)O)CC1,inactive,,inactive,inactive,inactive,inactive,inactive,inactive,inactive,inactive,inactive,inactive,inactive,,inactive,inactive,inactive,inactive,
CN(C)CCCc1cc(C(=O)Nc2ccc(-c3ccncc3)cc2)ccc1O,inactive,inactive,,inactive,inactive,,inactive,,,inactive,inactive,inactive,inactive,,,,inactive,inactive,
CCCCCCCCCCCCCCC[C@H](O)[C@H](N)CO,inactive,,inactive,inactive,inactive,89.1 µM (active),inactive,inactive,inactive,inactive,inactive,inactive,inactive,1.44,inactive,inactive,inactive,inactive,
C=CC[C@H](N)C(=O)O,inactive,,inactive,inactive,inactive,inactive,inactive,inactive,inactive,inactive,inactive,inactive,inactive,-3.19,inactive,inactive,inactive,inactive,
CC1CCN(CC[C@H]2CCCN2S(=O)(=O)c2cccc(O)c2)CC1,inactive,,inactive,inactive,inactive,inactive,inactive,inactive,inactive,inactive,inactive,inactive,inactive,,inactive,inactive,inactive,,
NC1CCN(O)C1=O (configuration not stated),inactive,,inactive,inactive,inactive,inactive,inactive,inactive,inactive,inactive,inactive,inactive,inactive,,inactive,inactive,inactive,,
O=C(O)C1CN(CCCP(=O)(O)O)CCN1 (configuration not stated),inactive,,inactive,inactive,inactive,inactive,inactive,inactive,inactive,inactive,inactive,inactive,inactive,0.188,inactive,inactive,inactive,inactive,
COc1cc(N)c(Cl)cc1C(=O)OCCN1CCCCC1,inactive,,inactive,inactive,inactive,0.006 µM (active),inactive,inactive,inactive,inactive,inactive,inactive,inactive,-2.44,inactive,inactive,inactive,inactive,
Nc1ncnc2c1nc(Sc1ccc(Cl)cc1)n2[C@H]1OC2COP(=O)(O)O[C@@H]2C1O (some centres not stated),inactive,inactive,inactive,inactive,inactive,,inactive,,,inactive,inactive,inactive,,,,,inactive,inactive,
CCCCCCN(CCCCCC)C(=O)Cc1c(-c2ccc(F)cc2)[nH]c2ccccc12,inactive,,inactive,inactive,inactive,inactive,inactive,inactive,inactive,inactive,inactive,inactive,inactive,,3.7 µM (active),5.22 µM (active),inactive,inactive,
N[C@@H](Cc1ccc(O)c(I)c1)C(=O)O,inactive,,inactive,inactive,inactive,inactive,inactive,inactive,inactive,inactive,inactive,inactive,inactive,1.19,inactive,inactive,inactive,inactive,
Cc1nc(N=Nc2ccc(S(=O)(=O)O)cc2S(=O)(=O)O)c(COP(=O)(O)O)c(C=O)c1O,inactive,,inactive,inactive,inactive,inactive,inactive,inactive,inactive,inactive,inactive,inactive,inactive,0.938,inactive,inactive,inactive,,7.08 µM (active)
CCN(CC)CCOC(=O)c1cc(Cl)c(N)cc1OC,inactive,,inactive,inactive,inactive,inactive,inactive,inactive,inactive,inactive,inactive,inactive,inactive,1.5,inactive,inactive,inactive,inactive,
CC(C)(C)c1ccc(/C=C/C(=O)Nc2ccc3c(c2)OCCO3)cc1,inactive,inactive,inactive,inactive,inactive,,inactive,,,inactive,inactive,inactive,inactive,,,,inactive,18.3 µM (active),
COC(=O)C(N)Cc1ccc(Cl)cc1 (configuration not stated),inactive,,inactive,inactive,inactive,0.0067 µM (active),inactive,inactive,inactive,inactive,inactive,inactive,inactive,-2.56,inactive,inactive,inactive,,
